Measurements reported in the supplement of paper PMC12645437, “Orthogonal IMiD-Degron Pairs Induce Selective Protein Degradation in Cells” (ACS Chemical Biology, 2025).
Whole data set: some 8,300 sequences, median “log2 fold change of degron read counts, EGFP-low vs EGFP+ sorted cells (limma voom), compound-induced degradation” near -1.1, cut for the highest 2% near 3.2. The sample holds the highest values, similar sequences and a random draw of the others, so the mix is not that of the screen.

T1: CRBN, Q96SW2
T1 chain: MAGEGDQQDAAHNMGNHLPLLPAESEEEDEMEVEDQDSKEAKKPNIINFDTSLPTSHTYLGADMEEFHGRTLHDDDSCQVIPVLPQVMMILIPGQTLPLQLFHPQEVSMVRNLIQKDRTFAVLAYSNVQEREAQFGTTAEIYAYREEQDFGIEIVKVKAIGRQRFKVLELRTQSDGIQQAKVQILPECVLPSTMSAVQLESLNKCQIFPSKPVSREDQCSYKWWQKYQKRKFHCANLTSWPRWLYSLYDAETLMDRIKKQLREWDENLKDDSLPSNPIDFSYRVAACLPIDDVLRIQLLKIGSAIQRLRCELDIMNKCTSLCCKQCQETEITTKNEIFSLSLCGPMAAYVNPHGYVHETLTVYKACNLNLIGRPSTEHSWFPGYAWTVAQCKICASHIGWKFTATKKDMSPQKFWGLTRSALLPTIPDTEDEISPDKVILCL


Target: T1, CRBN, Q96SW2
Assay: log2 fold change of degron read counts, EGFP-low vs EGFP+ sorted cells (limma voom), compound-induced degradation; higher = more compound-induced degradation of the degron-EGFP fusion; degrons are variants of IKZF1/3 zinc finger 2; compound dose not given here
Conditions: Jurkat, 18 h
[1] = compound: compound 19 (5-tert-butyl-thalidomide)
[2] = compound: compound 22 (5-morpholino-thalidomide)
[3] = compound: compound 33 (diphenyl IMiD analogue)
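Also: pooled lentiviral library of zinc finger degron-EGFP fusions in mCherry-positive Jurkat cells, FACS-sorted after compound exposure, with degron abundance counted by next-generation sequencing.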

| Sequence | log2 fold change of degron read counts [1] | log2 fold change of degron read counts [2] | log2 fold change of degron read counts [3] | log2 fold change of degron read counts (compound: thalidomide) |
| --- | --- | --- | --- | --- |
| FACNICGACFTQKGNLLRHIKL [46F_47A_49N_50I_52G_53A_54C_55F_67L_, Q9UKT9] | 2.13 | 1.95 | 0.735 | -0.49 |
| FKCEICGRRFTQKGNLLRHIKL [46F_47K_49E_50I_52G_53R_54R_55F_67L_, Q9UKT9] | -2.87 | -3.55 | -3 | -1.89 |
| FDCSVCGHIFTQKGNLLRHIKL [46F_47D_49S_50V_52G_53H_54I_55F_67L_, Q9UKT9] | -1.69 | -1.84 | -1.76 | -1.28 |
| FMCPICGAWFTQKGNLLRHIKL [46F_47M_49P_50I_52G_53A_54W_55F_67L_, Q9UKT9] | -1.26 | -0.611 | 1.3 | -0.221 |
| FDCPICGAEFTQKGNLLRHIKL [46F_47D_49P_50I_52G_53A_54E_55F_67L_, Q9UKT9] | -0.0781 | -0.933 | 1.14 | 0.579 |
| FDCNVCGALFTQKGNLLRHIKL [46F_47D_49N_50V_52G_53A_54L_55F_67L_, Q9UKT9] | -2.45 | -2.67 | -0.75 | -0.856 |
| FRCPICGHEFTQKGNLLRHIKL [46F_47R_49P_50I_52G_53H_54E_55F_67L_, Q9UKT9] | -2.68 | -2.48 | -1.5 | -1.35 |
| FTCEQCGAHFTQKGNLLRHIKL [46F_47T_49E_50Q_52G_53A_54H_55F_67L_, Q9UKT9] | -1.82 | -1.63 | -0.151 | -0.624 |
| FVCNQCGHNFTQKGNLLRHIKL [46F_47V_49N_50Q_52G_53H_54N_55F_67L_, Q9UKT9] | -3 | -3.4 | -2.99 | -3.15 |
| FWCEICGAKFTQKGNLLRHIKL [46F_47W_49E_50I_52G_53A_54K_55F_67L_, Q9UKT9] | 3.96 | 3.75 | 1.53 | 1.31 |
| FVCEICGAKFTQKGNLLRHIKL [46F_47V_49E_50I_52G_53A_54K_55F_67L_, Q9UKT9] | 1.42 | 1.89 | 0.387 | 3.07 |
| FRCEICGAKFTQKGNLLRHIKL [46F_47R_49E_50I_52G_53A_54K_55F_67L_, Q9UKT9] | -0.269 | -0.354 | 0.56 | 1.68 |
| FTCEICGAKFTQKGNLLRHIKL [46F_47T_49E_50I_52G_53A_54K_55F_67L_, Q9UKT9] | 0.913 | 1.9 | 0.245 | 2.71 |
| FICEICGAKFTQKGNLLRHIKL [46F_47I_49E_50I_52G_53A_54K_55F_67L_, Q9UKT9] | 0.419 | 2.07 | 0.709 | 2.61 |
| FACEICGAKFTQKGNLLRHIKL [46F_47A_49E_50I_52G_53A_54K_55F_67L_, Q9UKT9] | 3.82 | 1.86 | -1.82 | 1.35 |
| FGCEICGAKFTQKGNLLRHIKL [46F_47G_49E_50I_52G_53A_54K_55F_67L_, Q9UKT9] | 3.49 | 1.63 | -1.11 | 1.73 |

| Sequence | log2 fold change of degron read counts [1] | log2 fold change of degron read counts [2] | log2 fold change of degron read counts [3] | log2 fold change of degron read counts (compound: thalidomide) |
| --- | --- | --- | --- | --- |
| FMCEICGAKFTQKGNLLRHIKL [46F_47M_49E_50I_52G_53A_54K_55F_67L_, Q9UKT9] | 0.747 | -0.267 | 0.58 | 1.27 |
| FFCNQCGAAFTQKGNLLRHIKL [46F_47F_49N_50Q_52G_53A_54A_55F_67L_, Q9UKT9] | -1.05 | -0.697 | -0.811 | -1.91 |
| LMCPICGFICTQKGNLLRHIKL [46L_47M_49P_50I_52G_53F_54I_55C_67L_, Q9UKT9] | -0.334 | 0.292 | 2.06 | 1.27 |
| LRCNQCGFGCTQKGNLLRHIKL [46L_47R_49N_50Q_52G_53F_54G_55C_67L_, Q9UKT9] | -1.13 | -1.8 | -1.41 | -1.08 |
| FFCSVCGHEFTQKGNLLRHIKL [46F_47F_49S_50V_52G_53H_54E_55F_67L_, Q9UKT9] | -2.81 | -3.34 | -3.2 | -2.56 |
| FCCPICGAMFTQKGNLLRHIKL [46F_47C_49P_50I_52G_53A_54M_55F_67L_, Q9UKT9] | 1.6 | 1.26 | 2.22 | 1.23 |
| FSCNQCGHTFTQKGNLLRHIKL [46F_47S_49N_50Q_52G_53H_54T_55F_67L_, Q9UKT9] | -2.44 | -2.51 | -2.85 | -2.59 |
| FMCNVCGADFTQKGNLLRHIKL [46F_47M_49N_50V_52G_53A_54D_55F_67L_, Q9UKT9] | -2.78 | -2.8 | 1.31 | -1.76 |
| LYCPICGFICTQKGNLLRHIKL [46L_47Y_49P_50I_52G_53F_54I_55C_67L_, Q9UKT9] | 2.94 | 2.9 | 1.98 | 0.937 |
| FSCNVCGAPFTQKGNLLRHIKL [46F_47S_49N_50V_52G_53A_54P_55F_67L_, Q9UKT9] | 0.819 | 0.453 | -0.105 | 0.146 |
| FCCEICGAGFTQKGNLLRHIKL [46F_47C_49E_50I_52G_53A_54G_55F_67L_, Q9UKT9] | 3.68 | 2.09 | 1.63 | 1.42 |
| FSCEICGAGFTQKGNLLRHIKL [46F_47S_49E_50I_52G_53A_54G_55F_67L_, Q9UKT9] | 3.39 | 1.57 | 1.23 | 0.613 |
| FVCEICGAGFTQKGNLLRHIKL [46F_47V_49E_50I_52G_53A_54G_55F_67L_, Q9UKT9] | 1.53 | 3.07 | 1.92 | 3.23 |
| FKCEICGAGFTQKGNLLRHIKL [46F_47K_49E_50I_52G_53A_54G_55F_67L_, Q9UKT9] | 2.69 | -0.466 | -0.772 | 0.328 |
| FMCEICGAGFTQKGNLLRHIKL [46F_47M_49E_50I_52G_53A_54G_55F_67L_, Q9UKT9] | 2.81 | 1.95 | 2.73 | 1.31 |
